# Screening data as filed in PubChem BioAssay.
# Giardia FBPA inh-1: Giardia lamblia aldolase inhibition; A8B2U2; purified Giardia FBPA; Potency, µM (top dose mostly 59.6 µM), inactives show at the highest dose activity, negative = inhibition, usual class: inhibitors; 290,000 compounds, 0.71% hits; note: nearly all actives have a fitted effect of over 55% in size
#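 40 nM FBPA preincubated 10 min at RT with compound (up to 57.5 uM final), then substrate plus GAPDH/TPI/NAD/arsenate coupling and diaphorase/resazurin added. Fluorescence read after 20 min at RT, 525/598 nm.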
# Cruzain inh Det: blocks cruzain activity in presence of Triton detergent | P25779 | purified cruzain, Z-FR-AMC fluorescence, 0.01% Triton | Potency, µM, inactives show max response, negative = inhibition, usual class: inhibitors | 200,000 compounds, 0.43% hits | AID 1478;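 note: plate controls were neutral wells for no effect and buffer without enzyme for full effect; nearly all actives have a fitted effect of over 40% in size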
#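 In this qHTS format, compounds are incubated with 1.5 nM cruzain for 15 min at room temperature before 2 uM Z-FR-AMC is added. Release of AMC is followed at 360/450 nm, and progress is taken as the 60 s fluorescence difference.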
# Cruzain inh noDet: inhibitors of Trypanosoma cruzi cruzain without detergent | P25779 | purified cruzain, Z-FR-AMC fluorescence, no detergent | Potency, µM, inactives show max response, negative = inhibition, usual class: inhibitors | 200,000 compounds, 2.3% hits | AID 1476;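 note: plate controls were enzyme without inhibitor for no effect and buffer without enzyme for full effect; nearly all actives have a fitted effect of over 40% in size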
#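 Purified cruzain at 1.5 nM, pre-incubated 15 min with compound at room temperature in 100 mM sodium acetate pH 5.5, 5 mM DTT, 0.00005% Triton X-100. Reaction started with 2 uM Z-FR-AMC; AMC fluorescence increase over 60 s gives rate.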
# Giardia growth: blocks growth of Giardia lamblia trophozoites; shares compounds with Giardia FBPA inh-1; Giardia lamblia trophozoite growth inhibition; Potency, µM (highest dose often 57.5 µM), for inactives: at the top dose activity change, negative = inhibition, actives largely listed as inhibitors; 1,500 compounds, 5% hits;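 note: trophozoites exposed to compound for 48 h at 37 °C; nearly all actives have a fitted effect of over 70% in size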
# Mammal cell tox: counter-screen for Giardia aldolase inhibitors: mammalian cell toxicity. shares compounds with Giardia FBPA inh-1. mammalian cell viability counter-screen, qHTS. Potency, µM (top dose mostly 57.5 µM), inactives show at the highest dose viability change, negative = toxicity, most hits filed as inhibitors. 1,500 compounds, 4% hits. AID 2786;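 note: Chinese hamster ovary cells used as mammalian cytotoxicity surrogate; viability measured as cellular ATP by luminescence; compound exposure lasted 48 h before reading; nearly all actives have a fitted effect of over 60% in size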
# Giardia FBPA inh-2: confirmation of Giardia fructose-bisphosphate aldolase inhibitors; shares compounds with Giardia FBPA inh-1; purified Giardia aldolase enzyme activity, qHTS; Potency, µM (series often up to 57.5 µM), for inactives: top-dose activity change, negative = inhibition, usual class: inhibitors; 1,500 compounds, 5% hits; note: nearly all actives have a fitted effect of over 45% in size
# Rabbit FBPA inh: selectivity test for Giardia aldolase inhibitors: rabbit aldolase; shares compounds with Giardia FBPA inh-1; Rabbit muscle FBPA enzyme inhibition, selectivity counter-screen; Potency, µM (series often up to 57.5 µM), for inactives: at the highest dose activity, negative = inhibition, actives largely listed as inhibitors; 1,500 compounds, 4% hits; note: nearly all actives have a fitted effect of over 60% in size
# Target sequence (P00883 whole entry, looked up): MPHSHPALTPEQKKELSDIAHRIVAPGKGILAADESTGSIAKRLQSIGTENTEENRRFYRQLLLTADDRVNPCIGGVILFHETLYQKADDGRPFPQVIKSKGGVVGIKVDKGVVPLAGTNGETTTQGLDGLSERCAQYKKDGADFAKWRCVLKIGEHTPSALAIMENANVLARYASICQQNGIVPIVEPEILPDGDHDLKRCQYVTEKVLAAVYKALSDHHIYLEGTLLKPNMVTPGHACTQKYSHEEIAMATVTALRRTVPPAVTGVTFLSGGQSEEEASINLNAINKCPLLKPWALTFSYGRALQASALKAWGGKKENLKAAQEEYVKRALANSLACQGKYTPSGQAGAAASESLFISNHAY
# GAPDH coupling: GAPDH inhibition flagged for Giardia aldolase hits; shares compounds with Giardia FBPA inh-1; GAPDH coupling enzyme counterscreen, biochemical, qHTS; Potency, µM (series often up to 57.5 µM), for inactives: at the highest dose activity change, negative = inhibition, usual class: inhibitors; 1,500 compounds, 6% hits; note: nearly all actives have a fitted effect of over 55% in size
# * marks the source's active call; other numbers are inactive results; ? = inconclusive; . = no result given; [ ] = dose if it differs, or a comment. Only a selection was taken, and hits are over-represented in it overall. Calls come from the whole dose curve; as a rule, active = well fitted curve in the direction sought with a large enough effect; inconclusive = small, poorly fitted or top-dose-only effect, or another doubt; inactive = no such curve, though single readings can be large; an effect the other way counts as inactive or inconclusive. Unless noted, % is set by controls: 0 for no effect and ±100 for the full control effect; potency is the fitted concentration of half-maximal effect.
SMILES,Giardia FBPA inh-1,Cruzain inh Det,Cruzain inh noDet,Giardia growth,Mammal cell tox,Giardia FBPA inh-2,Rabbit FBPA inh,GAPDH coupling
O=C(Nc1nnc(-c2ccc(Cl)cc2)o1)c1cccc(N2C(=O)CCC2=O)c1,27%,-3%,7%,.,.,.,.,.
CC(=O)Nc1cc(OC(C)=O)c2nonc2c1OC(C)=O,0.045µM*,-8%,-16%,?,16µM*,3.5µM*,4.5µM*,2µM*
CC(=O)Nc1cccc(-c2csc(NCc3ccccc3)n2)c1,20µM*,.,.,18%,-7%,8%,8%,5%
CCOC(=O)Cc1csc(NC(=S)NC(=O)c2ccc(F)cc2)n1,7.9µM*,0%,2%,-27%,-4%,12%,7%,9%
CCOC(=O)c1cccc(NC(=S)NC(=O)c2cccnc2)c1,10µM*,.,.,-12%[38.3 µM],3%,-10%,-10%,-2%
[N-]=C=C1C(=S)NC(=O)[C@H]([n+]2ccccc2)[C@H]1c1ccc(Cl)cc1,1%,.,.,.,.,.,.,.
CCCn1nnc(NC(=S)NC(=O)c2cccs2)n1,5µM*,-3%,2%,?,-2%,8%,5%,13%
CC(C(=O)NC1C(=O)N2C(C(=O)O)=C(CSc3nnnn3C)CSC12)n1cc(Cl)cn1 (stereo not drawn),18µM*,.,.,13%[10.4 µM],-4%,1%,2%,2%
O=C(CN1C(=O)CCSc2ccc(S(=O)(=O)N3CCCC3)cc21)Nc1cccc(F)c1,.,-2%,-9%,.,.,.,.,.
CC(C)(C)c1ccc(OCC(=O)O)c(Cl)c1,.,2%,12%,.,.,.,.,.
COc1ccc(Br)cc1CNc1ccccc1,28µM*,.,.,?,-2%,-5%,-6%,0%
Cc1cccc(OCCCCCn2ccnc2)c1C,1%,3%,14%,.,.,.,.,.
Clc1ccc(/C=N/N2CCN(Cc3ccccc3Cl)CC2)cc1,0%,.,.,.,.,.,.,.
Cc1cc(NC(=O)c2sccc2C)n(-c2nc3ccccc3[nH]2)n1,16µM*,.,.,?,?,2%,1%,0%
O=C(O)c1cccc(-n2cccc2/C=C2/NC(=O)N(c3cccc(Cl)c3)C2=O)c1,0%,.,.,.,.,.,.,.
O=C(Nc1nc2c(Cl)cccc2s1)c1ccc(Br)o1,7%,7%,15%,.,.,.,.,.
COc1cc(C(=O)NCCC(=O)N2CCCCC2)cc(OC)c1OC,2%,.,.,.,.,.,.,.
Cc1ccc(Cl)cc1-n1c(=O)c2sc3ccccc3c2n(CC(=O)NC2CCCCC2)c1=O,.,-3%,?,.,.,.,.,.
Nc1nnnn1/N=C\c1ccc(Cl)c([N+](=O)[O-])c1,1%,0%,-11%,.,.,.,.,.
Cc1cccc(-n2cnc(C(=O)O)c2)n1,20µM*,.,.,10%[10.4 µM],22%,2%,-2%,4%
COc1ccc(CNC(=O)c2ccc(-c3nc(CSc4ccc(C)cc4)c(C)o3)cc2)c(OC)c1,.,5%,2%,.,.,.,.,.
Cc1cc(C=C2C(=O)c3ccccc3C2=O)c(C)n1-c1ccccc1,-26%,-4%,?,.,.,.,.,.
Cc1ncc(CO)c2c1Oc1nc(-c3ccc(F)cc3)nc(SCC(=O)N3CCCCC3)c1C2,.,-2%,3%,.,.,.,.,.
CSc1nc2c(c(=O)[nH]1)C(c1cccs1)C1=C(CCCC1=O)N2 (stereo not drawn),-6%,-1%,3%,.,.,.,.,.
COc1ccccc1N1CCN(CC(=O)Nc2nc(C)c(C(=O)N(C)C)s2)CC1,11µM*,.,.,9%,4%,-3%,14%,-16%
SMILES,Giardia FBPA inh-1,Cruzain inh Det,Cruzain inh noDet,Giardia growth,Mammal cell tox,Giardia FBPA inh-2,Rabbit FBPA inh,GAPDH coupling
O=C(Nc1ccc(Br)cc1)c1ccc(N2C(=O)C3CCCCC3C2=O)cc1 (stereo not drawn),6%,.,.,.,.,.,.,.
CN(C)CCCNc1oc(/C=C/c2ccccc2)nc1C#N,-2%,.,.,.,.,.,.,.
COc1cccc(Cn2c(=O)c(C)nc3cnc(N(C)C)nc32)c1,2%,-3%,?,.,.,.,.,.
O=c1c(O)cccc2cc(O)c(O)c(O)c12,14µM*,-19%,-13%,-16%[38.3 µM],-18%,10µM*,16µM*,37µM*
CCOC(=O)C1CCCN(CCC(=O)Nc2ccc(Br)c(C)c2)C1 (stereo not drawn),14µM*,.,.,?,-8%,4%,8%,10%
Cc1ccc2[nH]c(=O)c3cc(C(=O)NCCCN4CCC(C)CC4)sc3c2c1,.,-16%,2%,.,.,.,.,.
